Assay results as given in article PMC7862700, “An all-to-all approach to the identification of sequence-specific readers for epigenetic DNA modifications on cytosine”.

Key:
Test in all cases: DAPPL (digital affinity profiling via proximity ligation, sequencing); 10 mM Tris-HCl pH 7.5, 50 mM NaCl, 1 mM DTT, 4% glycerol, room temperature, 30 min; GST-TFs on glutathione beads, 16-mer random dsDNA library, 0.1% formaldehyde crosslink after washing; high values mean tight binding
Details in all cases: protein: recombinant; tags: N-terminal GST; dsDNA, one strand shown
[1] = biological target: T1, ELK1 (Homo sapiens, UniProt P19419 1-428)
T1 sequence: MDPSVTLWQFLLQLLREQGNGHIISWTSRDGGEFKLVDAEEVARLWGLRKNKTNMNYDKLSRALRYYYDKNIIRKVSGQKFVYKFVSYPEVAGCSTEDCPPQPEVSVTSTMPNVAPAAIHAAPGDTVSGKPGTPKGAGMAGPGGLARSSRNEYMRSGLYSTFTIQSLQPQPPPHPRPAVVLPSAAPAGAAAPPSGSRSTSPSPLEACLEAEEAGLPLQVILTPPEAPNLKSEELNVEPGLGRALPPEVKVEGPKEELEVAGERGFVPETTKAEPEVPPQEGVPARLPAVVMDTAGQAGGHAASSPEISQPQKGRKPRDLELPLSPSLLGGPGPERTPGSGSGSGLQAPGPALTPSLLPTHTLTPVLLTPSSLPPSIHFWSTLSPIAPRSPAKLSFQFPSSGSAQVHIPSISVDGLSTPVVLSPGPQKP
How it was run: (§1)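 Yeast served to express human transcription factors as GST fusions, which were then captured on glutathione beads and labelled with DNA barcodes. Pooled with a tag-only sample, they were incubated with 200 nmole of a 16-mer random double-stranded DNA library for 30 min at room temperature in Tris/NaCl/DTT/glycerol buffer, washed, crosslinked with 0.1% formaldehyde, ligated by proximity, amplified by PCR and sequenced. Dividing each hexamer's read frequency for a factor by its frequency for the tag-only sample gives the binding signal.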

[2] = biological target: T2, GABPA (Homo sapiens, UniProt Q06546 1-454)
T2 sequence: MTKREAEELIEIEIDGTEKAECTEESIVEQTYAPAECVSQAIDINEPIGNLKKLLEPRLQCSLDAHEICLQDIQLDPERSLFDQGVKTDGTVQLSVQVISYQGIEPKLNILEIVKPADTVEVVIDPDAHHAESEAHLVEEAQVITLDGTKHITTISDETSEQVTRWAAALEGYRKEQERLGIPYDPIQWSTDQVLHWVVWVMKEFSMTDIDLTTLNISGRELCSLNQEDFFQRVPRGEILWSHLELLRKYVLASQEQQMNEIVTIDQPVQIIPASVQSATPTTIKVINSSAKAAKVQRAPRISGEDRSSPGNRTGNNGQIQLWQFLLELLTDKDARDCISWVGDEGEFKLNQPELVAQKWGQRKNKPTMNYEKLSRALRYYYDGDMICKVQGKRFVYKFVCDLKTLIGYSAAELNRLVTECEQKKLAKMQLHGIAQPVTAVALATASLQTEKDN
How it was run: as §1

[3] = biological target: T3, ERG (Homo sapiens, UniProt P11308 1-479)
T3 sequence: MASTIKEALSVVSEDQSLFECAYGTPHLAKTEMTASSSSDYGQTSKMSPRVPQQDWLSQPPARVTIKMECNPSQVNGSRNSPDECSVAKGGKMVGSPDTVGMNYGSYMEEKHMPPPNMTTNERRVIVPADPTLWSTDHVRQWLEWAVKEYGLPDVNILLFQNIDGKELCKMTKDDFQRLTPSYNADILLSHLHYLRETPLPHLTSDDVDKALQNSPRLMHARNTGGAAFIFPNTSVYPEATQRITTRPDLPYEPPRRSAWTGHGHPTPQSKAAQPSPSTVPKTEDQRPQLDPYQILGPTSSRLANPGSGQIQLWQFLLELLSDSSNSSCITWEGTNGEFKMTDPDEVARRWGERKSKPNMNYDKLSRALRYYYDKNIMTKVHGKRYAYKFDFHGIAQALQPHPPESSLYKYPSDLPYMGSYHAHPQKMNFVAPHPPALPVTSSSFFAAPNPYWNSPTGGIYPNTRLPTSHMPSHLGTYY
How it was run: as §1

[4] = biological target: ELF1 (Homo sapiens, UniProt P32519 1-619)
How it was run: as §1

[5] = biological target: T4, EHF (Homo sapiens, UniProt Q9NZC4 1-300)
T4 sequence: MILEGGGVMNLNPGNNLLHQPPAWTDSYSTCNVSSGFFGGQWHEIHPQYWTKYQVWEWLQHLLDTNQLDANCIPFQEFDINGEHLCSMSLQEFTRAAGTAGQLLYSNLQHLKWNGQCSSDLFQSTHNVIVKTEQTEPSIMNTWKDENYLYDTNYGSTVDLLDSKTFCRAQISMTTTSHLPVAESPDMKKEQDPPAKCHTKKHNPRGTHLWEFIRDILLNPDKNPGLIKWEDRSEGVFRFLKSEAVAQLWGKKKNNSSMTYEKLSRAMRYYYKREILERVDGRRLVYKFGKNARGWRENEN
How it was run: as §1

[6] = biological target: T5, FEV (Homo sapiens, UniProt Q99581 1-238)
T5 sequence: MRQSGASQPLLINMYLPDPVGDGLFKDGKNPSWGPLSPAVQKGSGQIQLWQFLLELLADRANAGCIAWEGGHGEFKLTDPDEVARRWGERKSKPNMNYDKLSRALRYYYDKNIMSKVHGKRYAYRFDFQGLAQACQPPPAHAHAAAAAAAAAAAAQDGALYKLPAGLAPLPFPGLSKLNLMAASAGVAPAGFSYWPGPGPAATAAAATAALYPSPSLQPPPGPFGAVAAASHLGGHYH
How it was run: as §1

[7] = biological target: ETV5 (Homo sapiens, UniProt P41161 1-510)
How it was run: as §1

[8] = biological target: ELF4 (Homo sapiens, UniProt Q99607 1-663)
How it was run: as §1

[9] = biological target: T6, ELK4 (Homo sapiens, UniProt P28324-2 1-405)
T6 sequence: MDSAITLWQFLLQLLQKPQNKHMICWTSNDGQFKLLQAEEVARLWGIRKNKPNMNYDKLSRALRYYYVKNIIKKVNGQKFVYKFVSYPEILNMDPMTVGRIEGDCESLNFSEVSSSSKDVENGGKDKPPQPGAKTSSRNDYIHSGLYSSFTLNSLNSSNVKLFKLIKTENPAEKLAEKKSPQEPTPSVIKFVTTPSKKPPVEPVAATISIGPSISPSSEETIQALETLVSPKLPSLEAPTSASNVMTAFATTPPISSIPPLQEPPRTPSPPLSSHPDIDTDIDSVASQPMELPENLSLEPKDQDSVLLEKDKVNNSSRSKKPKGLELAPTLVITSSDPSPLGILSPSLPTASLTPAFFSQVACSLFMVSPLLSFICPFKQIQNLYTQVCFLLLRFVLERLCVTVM
How it was run: as §1

ETV5, sequence (P41161 whole entry): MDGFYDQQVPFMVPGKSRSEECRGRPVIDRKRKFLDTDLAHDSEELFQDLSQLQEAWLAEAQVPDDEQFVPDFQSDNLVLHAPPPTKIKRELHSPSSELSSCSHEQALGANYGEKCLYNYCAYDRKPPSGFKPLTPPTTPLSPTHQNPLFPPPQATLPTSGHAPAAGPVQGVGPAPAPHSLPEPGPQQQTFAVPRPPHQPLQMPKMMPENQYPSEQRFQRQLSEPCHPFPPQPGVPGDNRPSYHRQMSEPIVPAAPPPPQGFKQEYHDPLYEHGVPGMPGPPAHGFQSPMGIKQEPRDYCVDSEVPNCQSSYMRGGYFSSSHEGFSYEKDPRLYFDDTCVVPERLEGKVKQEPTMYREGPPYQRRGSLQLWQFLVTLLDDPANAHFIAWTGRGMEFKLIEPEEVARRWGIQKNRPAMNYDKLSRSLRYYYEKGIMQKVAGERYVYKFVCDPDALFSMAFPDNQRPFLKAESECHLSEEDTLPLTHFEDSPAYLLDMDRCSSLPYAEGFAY
ELF1, sequence (P32519 whole entry): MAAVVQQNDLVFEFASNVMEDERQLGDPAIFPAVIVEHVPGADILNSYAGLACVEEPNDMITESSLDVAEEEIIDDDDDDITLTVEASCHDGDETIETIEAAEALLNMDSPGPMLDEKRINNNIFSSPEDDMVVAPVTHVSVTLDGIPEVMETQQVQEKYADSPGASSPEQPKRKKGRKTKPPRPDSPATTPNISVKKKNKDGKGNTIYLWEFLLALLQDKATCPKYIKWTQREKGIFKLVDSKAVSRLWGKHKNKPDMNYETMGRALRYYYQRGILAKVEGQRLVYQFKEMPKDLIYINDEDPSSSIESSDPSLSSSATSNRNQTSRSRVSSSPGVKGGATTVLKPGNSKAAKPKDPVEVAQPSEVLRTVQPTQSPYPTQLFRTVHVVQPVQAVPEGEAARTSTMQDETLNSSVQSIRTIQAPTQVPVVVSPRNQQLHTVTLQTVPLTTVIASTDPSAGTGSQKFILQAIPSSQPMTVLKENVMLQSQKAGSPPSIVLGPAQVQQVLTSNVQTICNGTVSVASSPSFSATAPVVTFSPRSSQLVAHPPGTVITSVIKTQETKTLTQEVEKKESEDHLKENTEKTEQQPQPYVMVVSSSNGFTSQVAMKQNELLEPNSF
ELF4, sequence (Q99607 whole entry): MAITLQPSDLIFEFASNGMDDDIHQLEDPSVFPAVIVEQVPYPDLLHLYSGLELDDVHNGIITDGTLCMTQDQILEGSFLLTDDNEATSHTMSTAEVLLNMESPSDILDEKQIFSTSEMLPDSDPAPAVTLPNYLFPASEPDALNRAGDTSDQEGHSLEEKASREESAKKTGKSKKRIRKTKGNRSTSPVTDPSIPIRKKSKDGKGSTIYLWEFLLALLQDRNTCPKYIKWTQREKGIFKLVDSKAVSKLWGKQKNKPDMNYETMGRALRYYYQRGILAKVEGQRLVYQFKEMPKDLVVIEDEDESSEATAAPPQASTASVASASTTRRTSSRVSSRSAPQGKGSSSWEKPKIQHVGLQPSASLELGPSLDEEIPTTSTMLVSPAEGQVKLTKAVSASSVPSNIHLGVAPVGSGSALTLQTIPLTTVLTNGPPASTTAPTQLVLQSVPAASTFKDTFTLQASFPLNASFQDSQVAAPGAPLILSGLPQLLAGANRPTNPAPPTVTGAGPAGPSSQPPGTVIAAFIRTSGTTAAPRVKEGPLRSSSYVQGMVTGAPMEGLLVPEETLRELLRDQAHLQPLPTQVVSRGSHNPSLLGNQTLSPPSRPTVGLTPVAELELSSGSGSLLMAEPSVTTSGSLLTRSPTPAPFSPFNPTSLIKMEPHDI

For TCATGT, the binding signal [1] was 1.17 fold enrichment (6-mer frequency, TF over GST control), the binding signal [2] was 1.11 fold enrichment (6-mer frequency, TF over GST control) and the binding signal [3] was 1.1 fold enrichment (6-mer frequency, TF over GST control). For the same sequence, the binding signal [4] was 1.15 fold enrichment (6-mer frequency, TF over GST control), the binding signal [5] was 1.02 fold enrichment (6-mer frequency, TF over GST control) and the binding signal [6] was 1.05 fold enrichment (6-mer frequency, TF over GST control). For the same sequence, the binding signal [7] was 1.16 fold enrichment (6-mer frequency, TF over GST control), the binding signal [8] was 1.1 fold enrichment (6-mer frequency, TF over GST control) and the binding signal [9] was 1.08 fold enrichment (6-mer frequency, TF over GST control).
